Screen size: about 39,000 compounds; about 1,500 (3.8%) were called active. Shown is part of a subset that was picked to be rich in actives.
tested on: HSkMC (human skeletal muscle cells); assay: cytotoxicity call (relative viability < 0.9); conditions: 10 µM

Compound	cytotoxicity call
C[C@@H]1CN([C@H](C)CO)C(=O)c2cc(NC(=O)Cc3ccccc3)ccc2O[C@@H](C)CCCCO[C@@H]1CN(C)Cc1ccc(Cl)c(Cl)c1	inactive
CC(C)=CCc1c(O)cc2oc(C)cc(=O)c2c1O	inactive
Cc1ccc(S(=O)(=O)N(C)C[C@@H]2Oc3c(NC(=O)c4cnccn4)cccc3C(=O)N([C@H](C)CO)C[C@@H]2C)cc1	inactive
C[C@H](CO)N1C[C@H](C)[C@@H](CN(C)Cc2ccc(Cl)c(Cl)c2)Oc2ccc(NC(=O)NC3CCCCC3)cc2CC1=O	inactive
Cc1ccc(S(=O)(=O)Nc2ccc3c(c2)C(=O)N([C@H](C)CO)C[C@H](C)[C@H](CN(C)Cc2ccc(C(F)(F)F)cc2)OCCCC[C@H](C)O3)cc1	active
C[C@H](CO)N1C[C@H](C)[C@@H](CN(C)C(=O)Nc2ccccc2)Oc2ccc(NS(C)(=O)=O)cc2C1=O	inactive
C[C@@H]1CN([C@H](C)CO)C(=O)c2cc(NS(C)(=O)=O)ccc2O[C@@H]1CN(C)Cc1ccc(C(=O)O)cc1	inactive
Cc1ccc(S(=O)(=O)N(C)C[C@@H]2Oc3ccc(NS(=O)(=O)c4cccs4)cc3C(=O)N([C@@H](C)CO)C[C@@H]2C)cc1	inactive
COc1ccc(NC(=O)Nc2ccc3c(c2)CC(=O)N([C@H](C)CO)C[C@@H](C)[C@@H](CN(C)Cc2ccc(C(F)(F)F)cc2)O3)cc1	active
C[C@H]1CN([C@@H](C)CO)C(=O)c2cccc(NS(=O)(=O)c3cn(C)cn3)c2O[C@@H]1CN(C)C(=O)NC1CCCCC1	inactive
C[C@H](CO)N1C[C@H](C)[C@H](CN(C)Cc2ccc(C(F)(F)F)cc2)Oc2ccc(NC(=O)Nc3ccc(C(F)(F)F)cc3)cc2CC1=O	active
NCC[C@H]1CC[C@H](NC(=O)c2ccccc2F)[C@H](CO)O1	inactive
COc1ccc(CN(C)C[C@@H]2Oc3ccc(NC(=O)Nc4ccc(C(F)(F)F)cc4)cc3CC(=O)N([C@@H](C)CO)C[C@@H]2C)cc1	inactive
C[C@@H]1O[C@@H](O[C@H]2[C@H](O)[C@@H](O)[C@H](OC[C@H]3O[C@@H](OC(=O)[C@]45CCC(C)(C)C[C@@H]4C4=CC[C@H]6[C@@]7(C)CC[C@H](O[C@H]8OC[C@H](O)[C@H](O)[C@H]8O[C@H]8O[C@@H](C)[C@H](O)[C@@H](O)[C@H]8O)[C@@](C)(CO)[C@@H]7CC[C@@]6(C)[C@]4(C)CC5)[C@H](O)[C@@H](O)[C@@H]3O)O[C@@H]2CO)[C@H](O)[C@H](O)[C@H]1O	inactive

Source: the antibiotic and cytotoxicity screens of Wong et al. (2023)
